A number with no mark means an inactive call. Calls come from the whole dose curve; as a rule, active = well fitted curve in the direction sought with a large enough effect; inconclusive = small, poorly fitted or top-dose-only effect, or another doubt; inactive = no such curve, though single readings can be large or run the other way.
target: Thyrotropin receptor (Homo sapiens) (UniProt P16473); test: qHTS Assay for Antagonists of the Thyroid Stimulating Hormone Receptor (AID 488980); conditions: TSHR-expressing cells, cAMP antagonist read-out; series mostly up to 57.5 µM; activity, negative = inhibition: at the top concentration; note: 0% is about no effect
Sequence (P16473 whole entry, looked up): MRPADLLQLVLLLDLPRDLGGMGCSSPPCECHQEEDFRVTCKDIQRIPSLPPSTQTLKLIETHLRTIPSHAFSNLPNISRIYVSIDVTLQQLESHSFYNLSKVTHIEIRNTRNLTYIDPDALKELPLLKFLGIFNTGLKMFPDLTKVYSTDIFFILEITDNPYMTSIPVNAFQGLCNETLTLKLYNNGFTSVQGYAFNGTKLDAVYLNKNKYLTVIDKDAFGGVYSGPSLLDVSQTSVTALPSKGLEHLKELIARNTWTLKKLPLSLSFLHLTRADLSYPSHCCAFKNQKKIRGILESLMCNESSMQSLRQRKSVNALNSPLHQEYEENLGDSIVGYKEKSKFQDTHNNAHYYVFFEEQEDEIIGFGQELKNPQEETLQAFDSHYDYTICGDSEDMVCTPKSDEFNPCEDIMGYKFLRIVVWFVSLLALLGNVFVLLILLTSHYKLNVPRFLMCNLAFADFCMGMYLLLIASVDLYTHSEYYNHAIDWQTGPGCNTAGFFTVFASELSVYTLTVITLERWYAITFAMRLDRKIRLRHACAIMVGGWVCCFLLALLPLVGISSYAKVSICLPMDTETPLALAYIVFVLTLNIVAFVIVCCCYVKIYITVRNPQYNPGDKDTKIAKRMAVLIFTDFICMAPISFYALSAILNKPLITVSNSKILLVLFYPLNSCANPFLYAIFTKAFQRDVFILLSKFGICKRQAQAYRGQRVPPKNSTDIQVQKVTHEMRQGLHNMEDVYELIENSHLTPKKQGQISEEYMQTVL
Excerpt: TSH is an alpha/beta heterodimeric glycoprotein hormone secreted from the anterior pituitary gland which belongs to the glycoprotein hormone family. The actions of TSH are mediated by a seven-transmembrane receptor, which upon TSH binding couples preferentially to the G-alpha (s) protein (Gs), resulting in activation of adenylate cyclase and increase in cyclic adenosine 3', 5' monophosphate (cAMP). The TSH receptor (THSR) is mainly expressed in thyroid follicular cells and regulates their growth and function. This cell based assay was conducted on a TSHR transfected HEK 293 cell line, measuring cAMP stimulation using antibody-based Homogeneous Time Resolved Fluorescence (HTRF).
Our goal is to identify small molecules that will inhibit (antagonize) the thyroid-stimulating hormone receptor (TSHR), a member of the 7 transmembrane-spanning receptor (7TMR) family of cell surface receptors. TSHR-mediated hyperthyroidism is important in thyroid pathology. The development of small molecule antagonists of TSHR may lead to therapeutic approaches for TSHR-mediated hyperthyroidism caused by constitutively activating mutations or stimulating auto-antibodies associated with Graves' disease. Graves' disease is the leading cause of hyperthyroidism and is caused by autoantibodies that stimulate TSHR (TsAbs) causing thyroid growth and unregulated overproduction of thyroid hormones and existing treatments have liabilities (agranulocytosis). In addition, TSHRs are known to be expressed in multiple extrathyroidal tissues including bone, brain, kidney, testis, fat and cells of the immune system but the role of the TSHR in these tissues is not clear. Therefore, TSHR antagonists/inverse agonists could be used as probes of extrathyroidal TSHR function. Finally, TSHR inverse agonists, which are a subclass of antagonists that inhibit agonist-independent (or basal or constitutive) TSHR signaling, could be used to inhibit TSH-independent signaling in patients with recurrent or metastatic thyroid cancer who are receiving thyroid hormone to suppress TSH.
An anti cAMP antibody contains a fluorescent cryptate tag (excitation 337 nm; emission 620 nm) and the acceptor is cAMP-d2 (excitation 620 nm; emission 665 nm). When antibody and cAMP-d2 interact and are excited by a 337 nm light, a FRET occurs resulting in emission at 665 nm. The assay is competition between cAMP-d2 and cAMP (from the cell lysate). The homogeneous protocol allows for one step dispense after stimulation that is automation friendly.
Step, Parameter, Value, Description
1, Cells, 3 uL, 2000 TSHR freshly harvested cells/well 1536 TC treated White solid bottom plate (Cells resuspended in 10 mM HEPES buffered HBSS and 70 uM RO 20-1724)
2, Compound, 23 nL, Libraries and controls
3, Compound, 1 uL, EC80 TSH (4 nM final)
5, Reagent, 2 uL, cAMP antibody diluted 1:20 in lysis buffer
6, Time, 30 minutes, Room temperature
7, Detector, HTRF settings, Viewlux

First: C#CCN[C@H](C)Cc1ccccc1
Second: C[C@H](Cc1ccc2c(c1)OC(C(=O)O)(C(=O)O)O2)NC[C@H](O)c1cccc(Cl)c1
The “activity, negative = inhibition” value of the first is higher: -0.557% for the first, -0.698% for the second.

First: Nc1ccc(CCN2CCN(c3cccc(C(F)(F)F)c3)CC2)cc1
Second: O=S1(=O)N(CCN2CC=C(c3c[nH]c4cc(F)ccc34)CC2)c2cccc3c2N1CCC3
The “activity, negative = inhibition” value of the first is higher: -0.188% for the first, -0.266% for the second.

Compared with `O=c1c2ccccc2[se]n1-c1ccccc1`, `c1ccc2c(c1)[I+]c1ccccc1-2` is lower in “activity, negative = inhibition” value: -1.99% for the first, -2.47% for the second.

Compared with `CCN(CC)c1ncnc2c1ncn2[C@@H]1O[C@H](COP(=O)(O)OP(=O)(O)C(Br)(Br)P(=O)(O)O)[C@@H](O)[C@H]1O`, `O=P(O)(O)C(Cl)(Cl)P(=O)(O)O` is higher in “activity, negative = inhibition” value: -1.09% for the first, -1.01% for the second.

First: N[C@@H](Cn1oc(=O)[nH]c1=O)C(=O)O
Second: C[Se]C[C@H](N)C(=O)O
The “activity, negative = inhibition” value of the first is higher: -0.556% for the first, -1.52% for the second.

First: COc1ccc(OC)c(C(O)C(C)N)c1 (stereo not given)
Second: COc1ccc2[nH]cc(CCN)c2c1
The “activity, negative = inhibition” value of the first is lower: -1.84% for the first, -1.75% for the second.

Compared with `CN(C(=O)Cc1ccc(Cl)c(Cl)c1)C(CN1CCCC1)c1cccc(OCC(=O)O)c1` (stereo not given), `COc1ccc(CNC(=O)/C=C/c2ccc3[nH]cc(CCN(C)C)c3c2)cc1` is lower in “activity, negative = inhibition” value: -0.727% for the first, -1.52% for the second.

Compared with `Oc1ccc2c3c1O[C@H]1c4[nH]c5ccccc5c4C[C@@]4(O)C(C2)N(CC2CC2)CCC314` (stereo not given in full), `NC(N)=Nc1ccc2[nH]c3c(c2c1)C[C@@]1(O)[C@H]2Cc4ccc(O)c5c4[C@@]1(CCN2CC1CC1)[C@H]3O5` is lower in “activity, negative = inhibition” value: -1.3% for the first, -1.93% for the second.

Compared with `COc1ccc2[nH]c3c(c2c1)CCNC3`, `COc1ccc2c(c1)[C@@]13CCCC[C@H]1[C@@H](C2)NCC3` is lower in “activity, negative = inhibition” value: -0.795% for the first, -0.808% for the second.

First: CC(N)Cc1c[nH]c2ccc(O)cc12 (stereo not given)
Second: NCCc1c[nH]c2ccc(C(N)=O)cc12
The “activity, negative = inhibition” value of the first is lower: -1.96% for the first, -0.329% for the second.

Compared with `CCCCCCCCCCCCCC(=O)O[C@@H]1[C@@H](C)[C@@]2(O)[C@@H](C=C(CO)C[C@@]3(O)C(=O)C(C)=C[C@@H]23)C2C(C)(C)[C@@]21OC(C)=O` (stereo not given in full), `NC(CCCCCP(=O)(O)O)C(=O)O` (stereo not given) is lower in “activity, negative = inhibition” value: 1.9% for the first, -0.337% for the second.

Compared with `O=[N+]([O-])c1cc(O)c(O)c([N+](=O)[O-])c1`, `CN(N=O)c1cc(O)ccc1O` is higher in “activity, negative = inhibition” value: -0.912% for the first, 0.11% for the second.

First: C[N+]1(C)C2CCC1CC(OC(=O)c1c[nH]c3ccccc13)C2 (stereo not given)
Second: CN1C2CCC1CC(OC(c1ccccc1)c1ccc(Cl)cc1)C2 (stereo not given)
The “activity, negative = inhibition” value of the first is higher: 0.11% for the first, -2.18% for the second.

Compared with `C=CCN1CC[C@]23c4c5ccc(O)c4O[C@H]2/C(=N/NC(=O)c2ccccc2)CC[C@@]3(O)[C@H]1C5`, `CC12NC(Cc3ccccc31)c1ccccc12` (stereo not given) is higher in “activity, negative = inhibition” value: -1.42% for the first, -0.478% for the second.

Compared with `CCCN1CCCC2Cc3[nH]ncc3CC21` (stereo not given), `CCCN1CC[C@@H]2c3cc(O)ccc3CC[C@@H]21` is higher in “activity, negative = inhibition” value: -1.71% for the first, -0.537% for the second.

Compared with `CC(N)c1cccc(Cl)c1Cl` (stereo not given), `COc1ccc2c(c1)/C(=C/c1cnc[nH]1)C(=O)N2` is lower in “activity, negative = inhibition” value: -1.26% for the first, -1.92% for the second.

First: NC(=O)COc1c(F)cc(SCCNS(=O)(=O)c2ccccc2)cc1F
Second: CNC(=O)OCC[N+](C)(C)C
The “activity, negative = inhibition” value of the first is lower: -0.175% for the first, 0.225% for the second.

Going from `O=[N+]([O-])c1ccc2nc(N3CCNCC3)ccc2c1` to `COc1ccc2c(c1)C13CCCCC1C(C2)N(C)CC3` (stereo not given), the “activity, negative = inhibition” value rises from -1.6% to -1.1%.

Compared with `NNC(N)=O`, `CC(=O)NBr` is lower in “activity, negative = inhibition” value: -0.532% for the first, -1.23% for the second.

First: CC1OC1P(=O)(O)O (stereo not given)
Second: C[C@@H]1O[C@H](C[N+](C)(C)C)CS1
The “activity, negative = inhibition” value of the first is lower: -0.603% for the first, 0.922% for the second.

— PubChem BioAssay (NCATS)
